Screening results deposited in PubChem by The Scripps Research Institute Molecular Screening Center.
MOR-DOR ag-1: OPRM1-OPRD1 heterodimerization agonism; 340,000 tested, 0.3% active; activation, % at 9.3 µM; P35372+P41143; cells, luminescence;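 also: 0% = vehicle-treated cells and 100% = reference agonist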
Target sequence (P35372 whole entry, looked up): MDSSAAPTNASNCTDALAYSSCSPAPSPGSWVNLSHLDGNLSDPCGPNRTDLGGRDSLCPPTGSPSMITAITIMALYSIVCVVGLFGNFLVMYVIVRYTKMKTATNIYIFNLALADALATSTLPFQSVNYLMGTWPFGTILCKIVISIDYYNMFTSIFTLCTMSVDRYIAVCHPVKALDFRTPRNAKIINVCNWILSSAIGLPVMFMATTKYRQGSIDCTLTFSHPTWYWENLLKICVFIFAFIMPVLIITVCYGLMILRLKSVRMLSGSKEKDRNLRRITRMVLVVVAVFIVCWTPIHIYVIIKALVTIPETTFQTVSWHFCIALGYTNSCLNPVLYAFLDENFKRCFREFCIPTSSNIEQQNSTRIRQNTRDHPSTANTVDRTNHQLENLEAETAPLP
Target sequence (P41143 whole entry, looked up): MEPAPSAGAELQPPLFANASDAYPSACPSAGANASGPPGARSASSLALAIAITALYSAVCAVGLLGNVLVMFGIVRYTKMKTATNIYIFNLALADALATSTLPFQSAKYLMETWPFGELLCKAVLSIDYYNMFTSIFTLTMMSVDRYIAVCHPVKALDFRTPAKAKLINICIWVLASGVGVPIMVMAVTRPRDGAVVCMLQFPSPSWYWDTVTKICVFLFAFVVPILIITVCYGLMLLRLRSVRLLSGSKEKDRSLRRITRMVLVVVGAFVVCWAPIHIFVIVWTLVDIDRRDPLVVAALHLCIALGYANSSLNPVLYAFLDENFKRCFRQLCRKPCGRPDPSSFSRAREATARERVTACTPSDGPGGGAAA
HTR5A ag: counter-screen for OPRM1-OPRD1 agonists: human HTR5A agonism; P47898; HTR5A agonist assay, luminescence, cell-based; activation, % at 9.3 µM; 340,000 tested, 0.61% active; in the data active = activation mostly above about 9.5%, no sharp cut-off; inactive = mostly below about 7.6%;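 also: 0% = cells with vehicle only and 100% = reference agonist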
HTR5A inv ag: counter-screen for OPRM1-OPRD1 inverse agonists: human HTR5A inverse agonism; P47898; HTR5A cell line, luminescence; inhibition, % at 9.3 µM; 340,000 tested, 0.083% active; AID 504634; in the data active = inhibition mostly above about 23%, no sharp cut-off; inactive = mostly below about 18%;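 also: 0% = cells with DMSO and 100% = no-cell wells with DMSO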
OPRM1-OPRD1 inv: inverse agonists of human mu-delta opioid receptor heterodimerization. P35372+P41143. cell-based MOR-DOR heterodimer luminescence, inverse agonism. 340,000 tested, 0.21% active. inhibition, % at 9.3 µM; in the data active = inhibition above about 22%, passing the limit was not always enough;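 also: 0% = cells with DMSO and 100% = wells without cells with DMSO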
bovine MsrA act: bovine methionine sulfoxide reductase A activation; purified bovine MsrA, absorbance read-out; activation, % at 10.6 µM; 360,000 tested, 0.3% active; in the data active = activation above about 7.5%;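 also: 0% = vehicle and 100% = reference activator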
MsrA inhibitor: inhibits bovine methionine sulfoxide reductase A. purified bovine MsrA, absorbance read-out. inhibition, % at 15.5 µM. 360,000 tested, 0.75% active; in the data active = inhibition above about 4.5%;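 also: 0% = vehicle wells with enzyme and 100% = reference inhibitor wells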
MOR-DOR ag-2: counter-screen for HTR5A agonists: OPRM1-OPRD1 heterodimerization agonism; activation, % at 9.3 µM; AID 504913; shares compounds with HTR5A ag; 800 tested, 13% active; U2OS counter-screen cells, complementation luminescence, 3 h
HTR5A ag conf: confirmation of human HTR5A agonists. shares compounds with HTR5A ag. HTR5A agonist cell assay, luminescence. activation, % at 9.3 µM. 800 tested, 17% active; in the data active = activation above about 17%;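 also: 0% = cells with vehicle only and 100% = full reference agonist response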
* hit, by the source's call; . = no result shown. An excerpt weighted towards active compounds, which were near 1.9% of everything screened. Rule as the data show it, unless noted: active = activation above about 18%; inactive = the rest.

SMILES | MOR-DOR ag-1 | HTR5A ag | HTR5A inv ag | OPRM1-OPRD1 inv | bovine MsrA act | MsrA inhibitor | MOR-DOR ag-2 | HTR5A ag conf
Cc1cccc(C(=O)NNC(=O)c2c(O)c3ccccc3n(C)c2=O)c1 | 2 | 19* | -51 | -10 | -3 | 2 | 3 | 7
CCOC(=O)c1ccc(NC(=S)NC(=O)C2CCCC2)cc1 | 1 | 0 | 0 | -8 | -1 | 1 | . | .
C=CCN1CCc2c(cc(O)c(O)c2Cl)C(c2ccccc2)C1 (stereo not given) | 5 | 26* | -92 | -27 | -5 | 0 | 1 | 4
O[C@@H]1C2CCCC1[C@]1(O)CCCCC1C2 (stereo not given in full) | -4 | 19* | -47 | 16 | -12 | 0 | 1 | 2
O=C(NCc1ccccc1Cl)C1CCC(=O)N(C2CC2)C1 (stereo not given) | -3 | 1 | -15 | 16 | -5 | 0 | . | .
CN(CC(=O)N(CCO)Cc1ccccc1)S(=O)(=O)c1ccc2c(c1)c(=O)n(C)c(=O)n2C | -3 | 2 | 12 | 17 | -5 | -1 | . | .
COc1ccc(C2Nc3ccccc3C(=O)N2c2ccccc2)cc1Cn1cc([N+](=O)[O-])cn1 (stereo not given) | 5 | -4 | 10 | -37 | -1 | 1 | . | .
c1ccc2c(-c3csc(-c4ccncc4)n3)c[nH]c2c1 | 0 | 21* | -59 | 3 | -2 | 1 | 2 | -2
CNc1ncnc2sc(-c3ccccc3)cc12 | -1 | 0 | 1 | 4 | -5 | 4 | . | .
OCC#CCSc1nnc(-c2ccncc2)o1 | -5 | 16* | -43 | 20 | -15 | 0 | 20* | 2
O=C(NC(=S)Nc1ccc(-c2ccc(CO)o2)cc1)c1cccs1 | . | . | . | . | -3 | . | . | .
COc1ccc(OC)c(NS(=O)(=O)c2ccc3[nH]c(=O)[nH]c3c2)c1 | . | . | . | . | 1 | 0 | . | .
CCc1ccc(NC(=O)Cn2nc(C(F)(F)F)c3c2CCC3)cc1 | 11 | 20* | -31 | -67 | -11 | 1 | 8 | 7
O=C(NC1CCCCC1)c1cc2ccccc2cc1O | 8 | 17* | -47 | -42 | -8 | 0 | 3 | 2
Cc1ccc(C(=O)c2c3ccc([N+](=O)[O-])cc3[n+]([O-])n2CCCC(N)=O)cc1 | 5 | 17* | -43 | -28 | -2 | 2 | -1 | 0
Nc1c(C(=O)Nc2ccc(S(=O)(=O)N3CCCC3)cc2)sc2nc3ccc(OC(F)(F)F)cc3cc12 | 16 | 15* | -69 | -88 | -3 | . | 24* | 4
COc1cc2nc(N3CCN(c4cc(C)ccc4C)CC3)nc(N)c2cc1OC | 14 | 17* | -65 | -79 | -7 | -1 | 13 | 6
O=C(NCc1ccc2c(c1)OCO2)C1CC(=O)N(CCc2ccc(F)cc2)C1 (stereo not given) | 1 | 16* | -48 | -12 | -2 | -1 | -1 | -3
COc1ccc(/C=N/NC(=O)Cn2nnc3ccccc32)cc1OC | 0 | 3 | 16 | -2 | -1 | 0 | . | .
Cc1nn(C)cc1/C=C/C(=O)c1ccccc1 | 0 | 5 | 9 | 3 | -11 | 3 | . | .
CCCCN(CC)C(=O)c1cc2c(=O)[nH]c3ccc(C)cc3c2s1 | 2 | 1 | -4 | -11 | -2 | 1 | . | .
C=CCOc1ccc(/C=C/C(=O)OCc2csc(CC(=O)Nc3ccccc3C)n2)cc1 | 4 | 20* | -50 | -16 | -4 | -1 | 33* | 7
O=[N+]([O-])c1ccccc1-c1ccc(/C=N/n2cnnc2)o1 | 3 | 1 | 28 | -15 | -2 | 3 | . | .
COc1ccc(-c2cn3ccccc3n2)cc1[N+](=O)[O-] | -1 | 8 | 5 | 7 | -15 | 2 | . | .
O=C(N/N=C/C=C/c1ccc([N+](=O)[O-])cc1)c1cccs1 | 7 | 0 | -17 | -36 | -1 | 2 | . | .
CCOc1nc(CC(C)C)c2c(c1C#N)CC(C)(C)OC2 | 4 | 16* | 3 | -23 | -9 | -1 | 6 | -1
CCCCNc1c(-c2cccc(-c3cc(C(C)=O)cs3)c2)nc2cc(C)ccn12 | 8 | 24* | -69 | -46 | -16 | 2 | 5 | 6
